# Data published in the supplement of paper PMC4206461.
# System: Pseudomonas aeruginosa PA14 wild type
# Experiment: respiration area under curve with compound as sole nitrogen source, 24 h (OmniLog AUC (arbitrary units)); higher = more respiration / better utilisation as nitrogen source, active = 2000 or more
# Protocol: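 Biolog Phenotype MicroArray plates PM6-PM8: each di/tripeptide is the sole nitrogen source (IF-0 medium with succinate/ferric citrate and dye mix A). Tetrazolium reduction was read in the OmniLog every 15 min for 24 h at 37°C and summarised as area under the respiration curve (arbitrary units). The paper counts values below 2000 as no respiration and above 8000 as solid respiration. Replicate datasets are averaged.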
row,Compound,respiration area under curve
1,CSCC[C@H](NC(=O)[C@@H](N)[C@@H](C)O)C(=O)O (plate: PM7),4960 (active)
2,C[C@H](N)C(=O)N1CCC[C@H]1C(=O)O (plate: PM6),12000 (active)
3,N[C@@H](Cc1ccc(O)cc1)C(=O)N[C@@H](CCC(=O)O)C(=O)O (plate: PM7),4890 (active)
4,CC(C)C[C@H](N)C(=O)N[C@H](CC(C)C)C(=O)O (plate: PM8),0 (inactive)
5,CC[C@H](C)[C@H](N)C(=O)N[C@@H](Cc1ccccc1)C(=O)O (plate: PM6),2830 (active)
6,CC(C)[C@H](N)C(=O)N[C@@H](CC(=O)O)C(=O)O (plate: PM7),8160 (active)
7,C[C@H](NC(=O)CCN)C(=O)O (plate: PM8),6440 (active)
8,NCC(=O)N[C@@H](Cc1ccc(O)cc1)C(=O)O (plate: PM6),2560 (active)
9,CSCC[C@H](NC(=O)[C@H](C)N)C(=O)O (plate: PM8),6360 (active)
